MBD2 DNA inh: inhibitors of human MBD2 binding to methylated oligonucleotide; inhibition, % at 4.4 µM; 0.31% of 370,000 active; Q9UBB5; AID 686964; TR-FRET; in the data active = inhibition above about 13%
Target sequence (Q9UBB5 whole entry, looked up): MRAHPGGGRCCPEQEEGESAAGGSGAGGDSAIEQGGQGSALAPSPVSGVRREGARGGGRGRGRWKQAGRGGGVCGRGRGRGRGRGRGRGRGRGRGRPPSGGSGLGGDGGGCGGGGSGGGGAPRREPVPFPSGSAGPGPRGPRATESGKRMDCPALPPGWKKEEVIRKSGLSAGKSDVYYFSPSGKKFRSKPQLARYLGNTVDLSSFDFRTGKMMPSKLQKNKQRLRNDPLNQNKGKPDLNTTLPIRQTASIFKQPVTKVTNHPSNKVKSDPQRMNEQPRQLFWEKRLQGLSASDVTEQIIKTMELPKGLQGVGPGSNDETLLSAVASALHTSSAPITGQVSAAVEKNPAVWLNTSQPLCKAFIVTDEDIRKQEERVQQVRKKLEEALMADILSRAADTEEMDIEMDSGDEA
LEDGF integ inh: blocks HIV-1 LEDGF/p75-dependent DNA integration; TR-FRET IN-LEDGF/p75 DNA integration, Eu/Cy5; inhibition, % at 3.7 µM; 0.64% of 370,000 active;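 active = inhibition above the screen-wide mean plus 3 SD, cut at about 13% in these data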;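 also: signal is the Cy5 over europium emission ratio at 671 and 618 nm; 0% = plate median of compound wells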
PG9 binder: binds the HIV-1 gp120 antibody PG9; 0.43% of 360,000 active; TR-FRET gp120-PG9 antibody binding; inhibition, % at 6.7 µM; AID 624416; in the data active = inhibition above about 8.5%
rCAG RNA binder: r(CAG) repeat RNA binding; TO-PRO-1 dye displacement fluorescence; 1.3% of 370,000 active; inhibition, % at 3 µM;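 active = inhibition above the plate cutoff, the mean of all test compounds on that plate plus 3 SD, cut at about 35% in these data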;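 also: 0% = DMSO alone and 100% = 100 µM mitoxantrone as full dye displacement; higher means more dye released from RNA so lower well fluorescence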
UHRF1 MBD2 ctr: blocks human UHRF1 binding to methylated DNA | Q96T88 | UHRF1 binding to methylated oligo, TR-FRET | inhibition, % at 4.4 µM | 0.75% of 370,000 active | AID 687016; in the data active = inhibition above about 21%;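 also: UHRF1 SRA domain binding a hemimethylated CpG hairpin DNA probe; 0% = median of test compound wells and 100% = reference inhibitor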
DNMT1 inh: inhibitors of human DNMT1; inhibition (reported as % activation of signal), % at 10 µM; DNMT1 molecular beacon, Hinp1I cleavage, fluorescence; 0.83% of 360,000 active; P26358; AID 588458; in the data active = inhibition above about 50%
DNMT1 interf DR: counter-screen for DNMT1 inhibitors: spectral interference, dose response. molecular beacon fluorescence. IC50, µM. shares compounds with DNMT1 inh. 200 tested, under 10 active; call rule not given here
DNMT1 confirm: DNMT1 inhibition confirmation, single concentration; DNMT1 molecular beacon HinP1I cleavage, fluorescence; shares compounds with DNMT1 inh; AID 602385; inhibition, % at 10 µM; 8% of 2,300 active;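 active = average inhibition of at least 30% in the single-concentration confirmation test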
Beacon interf: counter-screen for DNMT1 inhibitors: spectral interference; shares compounds with DNMT1 inh; DNMT1 molecular beacon spectral interference counterscreen, fluorescence 485/520; activation (fluorescence interference), % at 10 µM; 1% of 2,300 active; AID 602387;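 active = activation of at least 30% at 10 µM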;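 also: DNMT1 catalytic domain with a HinP1I cleavage step and a FAM/dabcyl DNA beacon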
rCAG binder conf: r(CAG) RNA repeat binding, confirmation | shares compounds with rCAG RNA binder | TO-PRO-1 dye displacement fluorescence | inhibition, % at 3 µM | 70% of 4,300 active | AID 652065;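 active = inhibition above a per-plate cutoff, the mean inhibition of sample wells plus 3 SD, cut at about 35% in these data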;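 also: loss of TO-PRO-1 fluorescence as compound displaces dye from 1x1 AA loop RNA; 0% = DMSO only wells and 100% = 100 µM mitoxantrone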
dCAG dye counter: counter-screen for rCAG RNA binders: DNA CAG dye complex inhibitors | d(CAG) DNA oligo TO-PRO-1 dye displacement, fluorescence | shares compounds with rCAG RNA binder | inhibition, % at 3 µM | 94% of 4,300 active;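 active = inhibition above its plate's cutoff, the mean test-well inhibition plus 3 SD, cut at about 4.8% in these data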;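 also: 0% = DNA dye mix with DMSO and 100% = 100 µM mitoxantrone; hits displace the dye from DNA and so lower well fluorescence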
DNA CAG DR: counter-screen for rCAG binders: inhibitors of DNA CAG TO-PRO-1 complex; IC50, µM; shares compounds with rCAG RNA binder; 20% of 250 active; DNA CAG/GTC duplex TO-PRO-1 dye displacement fluorescence; in the data active = IC50 below about 10 µM
* hit, by the source's call; . = no result shown. In the library only some 3.5% were active in any assay of this set; here they are far more common.

SMILES	MBD2 DNA inh	LEDGF integ inh	PG9 binder	rCAG RNA binder	UHRF1 MBD2 ctr	DNMT1 inh	DNMT1 confirm	Beacon interf	rCAG binder conf	dCAG dye counter	others
Cc1cc(/C=N/Nc2ccc([N+](=O)[O-])cn2)c(C)n1-c1ccc(C(=O)O)cc1	-1	13	-8	42*	-4	61*	4	1	32	9.4*
O=C(C=Cc1ccccc1)c1cc(Br)ccc1O	-4	1	1	1	0	4	.	.	.	.
COc1ccc(NC(=O)N2C[C@H]3CON(C)[C@H]3C[C@H]2c2ccc(N3CCCCC3)cc2)cc1	-2	4	0	4	-3	1	.	.	.	.
CCn1cc(C(=O)NN)c(=O)c2cc(F)c(NC3CCCCC3)cc21	2	-2	-3	-5	3	-1	.	.	.	.
COc1ccccc1/C=C/C=c1\sc2nc(=O)c(Cc3ccccc3)nn2c1=O	4	5	-1	40*	0	93*	11	-1	50*	22*
COCC(=O)OCC(=O)N1N=C(c2ccc(Cl)cc2)CC1c1ccco1 (stereo unspecified)	2	4	-2	-4	3	4	.	.	.	.
O=c1[nH]n2c(=O)c3c([nH]c2c1N=Nc1cccc(Cl)c1)CCC3	-14	8	-9	85*	-14	94*	5	-1	73*	31*	DNA CAG DR=8.4*
O=C(OCC(=O)N1CCc2ccccc21)[C@@H]1CC(O)CN1S(=O)(=O)c1ccccc1[N+](=O)[O-] (stereo partly specified)	-1	1	-2	7	-4	-4	.	.	.	.
N#Cc1c(NCCN)nc(NCc2ccccc2)c2c1CCN(Cc1ccccc1)C2	.	.	.	.	.	77*	3	-2	.	.
O=C(NC1CCCCN(Cc2ccc(Cl)cc2)C1=O)C(c1ccccc1)c1ccccc1 (stereo unspecified)	6	-2	.	9	1	.	.	.	.	.
C=CCOC(=O)c1cc(-c2ccc(/C=C3\C(=O)NC(=O)C(C#N)=C3C)o2)ccc1Cl	-2	10	-1	63*	0	105*	97*	-3	87*	51*	DNMT1 interf DR=>99
Nc1cc(Cl)ccc1Oc1ccc(Cl)cc1	0	-1	1	2	-2	-10	.	.	.	.
Cc1nn(-c2cccc(Cl)c2)c2nc(-c3ccco3)cc(C(=O)O)c12	1	13	2	72*	8	71*	3	2	77*	40*
CCCOc1ccc(C(=O)N2CCC(Oc3cccnc3)CC2)cc1	-2	4	.	-3	1	.	.	.	.	.
CC1=C(C(=O)N(C(C)C)C(C)C)CC(CC(=O)NCCc2ccccn2)C(=O)N1CCC1=CCCCC1 (stereo unspecified)	-4	2	0	-3	-2	-7	.	.	.	.
CCOc1ccc(/C=C/C(=O)c2cc(Br)ccc(=O)c2O)cc1	0	5	-3	61*	0	68*	10	4	47*	22*
COc1ccc(NS(=O)(=O)c2c(C)[nH]c(C)c2C(=O)N2CCCCC2)cc1Cl	-5	-2	0	1	2	-3	.	.	.	.
CC1=NN(c2ccccc2)C(=O)/C1=C/c1ccc(-c2ccc(C)c(C(=O)O)c2)o1	-2	3	-1	4	-3	.	.	.	.	.
O=C(O)c1cccc(-n2cccc2/C=C2/NC(=O)N(c3cccc(Cl)c3)C2=O)c1	8	8	-1	36*	27*	97*	25	4	35*	10*
Cc1ccccc1C(=O)Nc1ccc2c(C#N)c3nc4ccccc4nc3n2c1	-11	4	-7	36*	-9	66*	4	-3	26	14*
O=C(CSc1ccsc1[N+](=O)[O-])Nc1cc(F)ccc1F	2	6	1	38*	14	70*	19	0	15	11*
CN(c1ccccc1)c1ccc(/C=C(\CCC(=O)O)c2nc3ccccc3s2)cc1[N+](=O)[O-]	1	2	-2	71*	-2	74*	27	-4	78*	37*	DNMT1 interf DR=>99
O=C(COC(=O)/C=C/c1ccco1)NCc1ccccc1	-4	1	0	3	0	4	.	.	.	.
Cc1cccc(/C=C/C(=O)c2cc(Br)ccc(=O)c2O)c1	4	13	-2	45*	4	93*	10	4	56*	24*
CC[C@]1(C(=O)OC)[C@H]2C(=O)N(C)C(=O)[C@H]2[C@H]2CN=C(SCC3CC3)N21	3	1	0	0	9	5	.	.	.	.
SMILES	MBD2 DNA inh	LEDGF integ inh	PG9 binder	rCAG RNA binder	UHRF1 MBD2 ctr	DNMT1 inh	DNMT1 confirm	Beacon interf	rCAG binder conf	dCAG dye counter	others
NC(=S)N/N=C/c1coc2cc(Br)ccc2c1=O	3	-8	-3	4	-3	0	.	.	.	.
Clc1ccc(-c2ccc(-c3nn4c(-c5ccco5)nnc4s3)o2)cc1	-2	6	0	35*	-2	78*	2	-1	12	9.1*
Cc1ccc(N2CCN(c3ccc(NC(=O)CCC(=O)O)cc3)CC2)cc1	-2	0	-2	4	-2	-9	.	.	.	.
O=[N+]([O-])c1ccc(/C=N/NC(=S)Nc2ccc(Cl)cc2Cl)s1	0	2	-1	13	-3	60*	5	-3	.	.
COc1cccc(N=Nc2c(=O)[nH]n3c(=O)c4c([nH]c23)CCC4)c1	-17	-2	-11	39*	-20	60*	-1	-5	34	7.6*
CC1(C(=O)NNC(=O)c2ccc(=O)oc2)CC1Br (stereo unspecified)	-1	7	-3	43*	5	75*	4	3	60*	24*	DNA CAG DR=9.9*
Oc1ccc(C23CCCC2C2(CCCC2)c2ccc(O)cc2O3)c(O)c1 (stereo unspecified)	2	1	-2	6	-1	-28	.	.	.	.
COC(=O)c1ccc(N2NC(=O)/C(=C/c3ccc(-c4ccc(Cl)c(C(=O)O)c4)o3)C2=O)cc1	9	11	-7	41*	39*	79*	9	8	69*	29*
Cc1cccc2sc(NNC(=O)c3cc(-c4cccs4)nc4ccccc34)nc12	-4	-3	2	38*	-2	69*	2	1	36*	16*
